Drawing on PubChem BioAssay, this text covers z-score for 29 compounds.

Activity calls are given as the source filed them.

A short description of the first assay: resazurin metabolic signal in HepG2 cells – cell-based, resazurin fluorescence, 24 h, PK04 Diversity Set, profiling panel (AID 1172). Also: test concentration not given here. As to conditions: HepG2 viability, higher = more signal.
For `COC(=O)[C@@H]1CC[C@H](C)[C@@H](c2ccc(C)cc2)N1C(=O)c1ccc(C=NOCC[C@@H]2C=C[C@H](OC(C)=O)[C@@H](COC(C)=O)O2)cc1`, the z-score is -0.574.

Take `CCOC(=O)CCN1C(=O)[C@H]2[C@H]3[C@H](O)[C@H](O)CC(=NOCc4ccccc4)[C@H]3CC[C@H]2C1=O`: the z-score is -0.436.

As for `CCOC(=O)NN=C1C[C@@H](O)[C@@H](O)[C@@H]2[C@@H]3C(=O)N(c4cccc(Oc5ccccc5)c4)C(=O)[C@@H]3CC[C@H]12`, the z-score was 0.287.

Turning to `COC(=O)CC=C[C@@H](C)[C@@H](C=NOC(C)CN1CCCc2nc(C)c(C)cc21)OC` (some centres undefined), the z-score was -0.412.

A further assay can be described thus: budding yeast growth changes without added modifier – OD600, strain BY4716, 24 h, basal condition, primary screen (AID 1173). As to conditions: S. cerevisiae BY4716 growth, OD600, 24 h; higher = more signal, called active from +8 up or from −8 down.
With `C[C@@H]1NC(=O)[C@@H](C)COC(=O)[C@H](C)NC(=O)[C@@H](C)COC1=O`, the z-score is -2.62 (inactive).

On to `C[n+]1ccc(-c2ccc(CO)cc2)cc1`, for which the z-score was 0.11 (inactive).

Turning to `O=C1C[C@@H](O)[C@@H](O)[C@@H]2[C@@H]3C(=O)N(C[C@@H]4CCCO4)C(=O)[C@@H]3CC[C@H]12`, the z-score is -0.189 (inactive).

Take `CCN1C(=O)[C@@H]2[C@H]3C(=CC[C@@H]2C1=O)C1(OCCCO1)[C@H]1O[C@H]1[C@H]3O`: the z-score is -9.39 (active).

For `COC(=O)C=CCCc1coc(C=CCNC(=O)OC)n1`, the z-score was -1.07 (inactive).

For `COC(=O)CC=C[C@@H](C)[C@@H](C=NO[C@@H](C)c1cn([C@H](CO)Cc2ccccc2)nn1)NS(=O)(=O)c1ccc(C)cc1`, the z-score is -0.913 (inactive).

In the case of `O=C(NN=C1C[C@@H](O)[C@@H](O)[C@@H]2[C@@H]3C(=O)N(C[C@@H]4CCCO4)C(=O)[C@@H]3CC[C@@H]12)OCc1ccccc1`, the z-score was -0.485 (inactive).

Regarding `CCOC(=O)C1=NO[C@@]2(C=C(Br)C3(OCCCO3)[C@H]3O[C@H]32)C1`, the z-score is -0.303 (inactive).

Consider `COCCNC(=O)OCC1CCCC2(CC(OC(=O)NCc3ccc4c(c3)OCO4)CC(CCC(=O)N[C@@H](C)C(=O)OC)O2)O1` (some centres undefined), for which the z-score is -0.433 (inactive).

On to `COc1ccc(COC(=O)NN=C2C[C@@H](O)[C@@H](O)[C@@H]3[C@@H]4C(=O)N(c5ccc(F)cc5F)C(=O)[C@@H]4CC[C@H]23)cc1`, for which the z-score was -0.291 (inactive).

Regarding `CC(CCN1CCCc2nc(C)c(C)cc21)=NOC(C)CN1CCCCc2nc(C)c(C)cc21` (centres undefined), the z-score is 1.38 (inactive).

As for `COC(=O)CC=C[C@@H](C)[C@@H](C=NOCC[C@@H]1C=C[C@H](OC(C)=O)[C@@H](COC(C)=O)O1)OC`, the z-score is 0.557 (inactive).

On to `CC(CCN1CCCCc2nc(C)c(C)cc21)=NOC[C@@H](O)COCc1ccco1`, for which the z-score is -0.0954 (inactive).

`CCOC(=O)[C@H](Cc1ccccc1)NC(=O)CCC1CC(OC(=O)NCc2cccc3ccccc23)CC2(CCCC(COC(=O)NCc3cccc(C(F)(F)F)c3)O2)O1` (some centres undefined): the z-score is -0.168 (inactive).

As to `CCOC(=O)[C@H](CC(C)C)NC(=O)CCC1CC(OC(=O)NCCc2ccc(F)cc2)CC2(CCCC(COC(=O)NCCOc3ccccc3)O2)O1` (some centres undefined), the z-score was 0.0544 (inactive).

Turning to `COC(=O)[C@H]1[C@@H](O)[C@@]2(O)c3ccccc3O[C@@]2(c2ccccc2)[C@@H]1c1ccccc1`, the z-score was 0.358 (inactive).

Consider `C#CCCCON=C1C[C@@H](O)[C@@H](O)[C@@H]2[C@@H]3C(=O)N(C(C)(C)C)C(=O)[C@@H]3CC[C@H]12`, for which the z-score is 0.522 (inactive).

In the case of `CO[C@@H]1C=CCC(=O)N[C@@H](C)C(=O)OC[C@@H](OC)[C@H](C)CCCC(=O)OC[C@H]1C`, the z-score is -0.445 (inactive).

Take `CON=C[C@@H](C)[C@H](OCc1ccccc1)C(C)C`: the z-score was -0.639 (inactive).

On to `Cc1ccc(S(=O)(=O)n2c3ccccc3c3nnc(C(=O)c4ccccc4)nc32)cc1`, for which the z-score was -0.586 (inactive).

Consider `CC(C)CON=C1C[C@@H](O)[C@@H](O)[C@@H]2[C@@H]3C(=O)N(C4CCCCC4)C(=O)[C@@H]3CC[C@H]12`, for which the z-score was -0.197 (inactive).

As to `CO[C@@H]1COC(=O)CC=C[C@@H](C)[C@H](OC)COC(=O)[C@@H](C)COC(=O)CC=C[C@H]1C`, the z-score was -0.621 (inactive).

In the case of `COC(=O)CC=C[C@@H](C)[C@@H](C=NO[C@@H](C)c1cn([C@H](CO)Cc2ccccc2)nn1)OC`, the z-score was -0.966 (inactive).

Take `COC(=O)CC=C[C@@H](C)[C@@H](C=NOC[C@@H](O)[C@H]1O[C@@H]2OC(C)(C)O[C@@H]2[C@H]1O)NS(=O)(=O)c1ccc(C)cc1`: the z-score was 0.185 (inactive).

`COc1ccc(O[C@H]2C=C[C@@H](c3ccccc3)O[C@@H]2COC(=O)CCC(C)=NOC(C)CN2CCCc3nc(C)c(C)cc32)cc1` (some centres undefined): the z-score was -0.729 (inactive).
